DT40 TDP1 no CPT: qHTS for Inhibitors of human tyrosyl-DNA phosphodiesterase 1 (TDP1): qHTS in cells in absence of CPT; DT40 Tdp1-/- hTDP1 cells, no CPT, ATP luminescence, 48 h; Potency, µM (series often up to 46.2 µM), inactives show top-dose activity change, negative = growth inhibition, usual class: inhibitors; actives 15% (n = 420,000); AID 686978, 2013; note: potency is the fitted concentration of half-maximal effect; nearly all actives have a fitted effect of over 55% in size
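Growth kinetics read by CellTiter-Glo luminescence after ≥48 hr at 37 °C. Cells: DT40 Tdp1-/- stably carrying human TDP1, 400 per well, compound exposure in the absence of CPT (DMSO vehicle).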
HT1080 IDH1KD tx: kills HT-1080 cells with IDH1 knockdown; HT-1080 IDH1 knockdown viability, ATP luminescence, 48 h; Potency, µM (titrated, usually from 46.1 µM), inactives show at the top dose activity, negative = toxicity, usual class: cytotoxic; actives 2% (n = 360,000);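 note: potency is the fitted concentration of half-maximal effect; 0% = DMSO wells and -100% = cell-free medium wells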
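Using the IDH1-knockdown HT-1080 line run in the same batch and compound series as the NT line, viability after 48 h at 37 °C was determined by CellTiter-Glo luminescence and expressed as % activity.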
ELG1 repair inh: ELG1-dependent DNA repair inhibition. HEK293T ELG1-luciferase reporter, luminescence, 16 h; DNA damage induced by 5-fluorouridine. Potency, µM (doses to about 46.1 µM), inactives show at the top dose activity change, negative = inhibition, hits mostly inhibitors. actives 2.3% (n = 330,000); note: potency is the fitted concentration of half-maximal effect; nearly all actives have a fitted effect of over 55% in size
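Reporter activity after DNA damage by 5-fluorouridine is monitored. Compound-treated cells incubate 16 hr at 37 °C, then ONE-Glo is added for 30 min before luminescence reading.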
IL-1B inflam inh: inhibitors of inflammasome signaling (IL-1 beta secretion). activity change, % at 57.5 µM. THP-1 LPS/ATP IL-1B secretion, AlphaLISA, 16 h; stronger effect = lower value. actives 4.7% (n = 360,000); in the data active = activity change below about -50%; inconclusive = mostly about -30% to -49%
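Secreted IL-1B measured by AlphaLISA bead assay after 16 h compound exposure of THP-1 cells; compounds (final up to 57.5 uM) added 1 h before LPS (250 ng/mL) and ATP (1.25 mM) stimulation; lower signal means less secretion.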
HT1080NT lethal: kills 2HG-producing HT-1080-NT fibrosarcoma cells; HT-1080-NT fibrosarcoma viability, CellTiter-Glo ATP luminescence, 48 h; Potency, µM (doses to about 46.1 µM), for the others: at the top dose activity, negative = less viability, hits mostly cytotoxic; actives 1.6% (n = 360,000); AID 686970;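 note: NT is the 2HG producing partner of a matched IDH1 knockdown line; potency is the fitted concentration of half-maximal effect; 0% = DMSO-treated cells and -100% = media-only wells without cells; nearly all actives have a fitted effect of over 55% in size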
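Viability of the 2HG-overproducing fibrosarcoma line after 48 hours of compound exposure at 37 degrees C was determined by luminescence with CellTiter-Glo, and concentration-effect curves were then fitted and categorized.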
TDP1 cell CPT: growth inhibition of DT40 Tdp1-/-;hTDP1 cells with camptothecin (screen for TDP1 inhibitors). actives 12% (n = 420,000). Potency, µM (highest dose often 46.2 µM), without a hit: at the highest dose activity change, negative = growth inhibition, most hits filed as inhibitors. AID 686979. chicken DT40 Tdp1-/-;hTDP1 cells + 20 nM CPT, ATP luminescence, 48 h; note: potency is the fitted concentration of half-maximal effect; nearly all actives have a fitted effect of over 55% in size
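Cell growth measured by CellTiter-Glo luminescence after a minimum 48 h, 37 C compound exposure with 20 nM CPT in Tdp1-knockout DT40 cells stably expressing hTDP1, seeded 400/well; qHTS titration format.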
* hit, by the source's call; [ ] = another dose, or the depositor's remark. A selection: hits, their analogues and other compounds. The true share with any hit is near 19%. Unless noted, calls come from the whole dose curve; as a rule, active = well fitted curve in the direction sought with a large enough effect; inconclusive = small, poorly fitted or top-dose-only effect, or another doubt; inactive = no such curve, though single readings can be large; an effect the other way counts as inactive or inconclusive. Unless noted, % is set by controls: 0 for no effect and ±100 for the full control effect.

Results for NC(=O)c1cc(Br)cc(C2CCCCC2)c1O ?
DT40 TDP1 no CPT: -21.2%; HT1080 IDH1KD tx: inconclusive; ELG1 repair inh: 4.6%; IL-1B inflam inh: -55.7*; HT1080NT lethal: inconclusive; TDP1 cell CPT: 7.8%

Results for COc1ccc([N+](=O)[O-])cc1NC(=O)C(C)OC(=O)Cn1[nH]c(=O)c2ccccc2c1=O (stereo not given) ?
DT40 TDP1 no CPT: -11.9%; HT1080 IDH1KD tx: -3.1%; ELG1 repair inh: 8.8%; IL-1B inflam inh: 3.5; HT1080NT lethal: -1.3%; TDP1 cell CPT: -2.0%

How did Cc1sc(NC(=O)CN2CCCC2)nc1-c1ccc2c(c1)CCN2C(=O)c1cccc(F)c1 do in these assays?
DT40 TDP1 no CPT: 16.4µM*; HT1080 IDH1KD tx: inconclusive; ELG1 repair inh: inconclusive; IL-1B inflam inh: -66.3*; HT1080NT lethal: -28.7%; TDP1 cell CPT: inconclusive

How did Cc1ccc(C(O)c2ncc(-c3ccccc3)[nH]2)c(C)c1 (stereo not given) do in these assays?
DT40 TDP1 no CPT: -29.4%; HT1080 IDH1KD tx: -8.1%; IL-1B inflam inh: -5.4; HT1080NT lethal: 2.9%; TDP1 cell CPT: inconclusive

What do the screens show for `O=C(CCl)Nc1ccc(S(=O)(=O)Nc2nccs2)cc1`?
DT40 TDP1 no CPT: inconclusive; HT1080 IDH1KD tx: 13µM*; ELG1 repair inh: -7.7%; IL-1B inflam inh: inconclusive; HT1080NT lethal: inconclusive; TDP1 cell CPT: inconclusive

Results for N#C[C@@H]1N(Cc2ccccc2)C(=O)[C@H]2CC3C=CC21O3 (stereo not given in full) ?
DT40 TDP1 no CPT: inconclusive; HT1080 IDH1KD tx: 1.2%; ELG1 repair inh: 11.3%; IL-1B inflam inh: -14.0; HT1080NT lethal: 1.1%; TDP1 cell CPT: inconclusive

How did N#CC1=C(N)OC2=C(CCc3ccccc32)C1c1ccccc1 (stereo not given) do in these assays?
DT40 TDP1 no CPT: 0.92µM*; HT1080 IDH1KD tx: 0.581µM*; ELG1 repair inh: inconclusive; IL-1B inflam inh: 13.0; HT1080NT lethal: 0.92µM*; TDP1 cell CPT: 0.82µM*

Results for CCCNC(=O)COC(=O)c1ccccc1C(=O)c1ccc(Cl)c([N+](=O)[O-])c1 ?
DT40 TDP1 no CPT: 10.3µM*; HT1080 IDH1KD tx: 5.17µM*; ELG1 repair inh: inconclusive; IL-1B inflam inh: -102.9*; HT1080NT lethal: 9.2µM*; TDP1 cell CPT: inconclusive

How did C[C@H](NC(=O)[C@H](Cc1ccccc1)n1c(=O)[nH]c2ccccc2c1=O)C(=O)N1CCC(C(=O)O)CC1 do in these assays?
DT40 TDP1 no CPT: -4.1%; HT1080 IDH1KD tx: 5.3%; ELG1 repair inh: -4.2%; IL-1B inflam inh: 14.0; HT1080NT lethal: 0.0%; TDP1 cell CPT: -9.9%

How did O=C(c1csnn1)N1CCC2(CC1)CN(C(c1ccccc1)c1ccccc1)C2 do in these assays?
DT40 TDP1 no CPT: inconclusive; TDP1 cell CPT: -15.1%

How did C[C@H](NC(=O)c1ccccc1)C(=O)N1CCN(Cc2ccc3c(c2)OCO3)CC1 do in these assays?
DT40 TDP1 no CPT: -16.8%; HT1080 IDH1KD tx: 11.3%; ELG1 repair inh: 0.5%; IL-1B inflam inh: 0.0; HT1080NT lethal: 14.3%; TDP1 cell CPT: -19.8%

What do the screens show for `OCCC1CN(Cc2cc3c(cc2Cl)OCO3)CCN1C1CCCC1` (stereo not given)?
DT40 TDP1 no CPT: -16.8%; HT1080 IDH1KD tx: -3.9%; ELG1 repair inh: -8.1%; IL-1B inflam inh: inconclusive; HT1080NT lethal: 2.0%; TDP1 cell CPT: -29.1%

Results for CCc1ccc(NC(=O)c2cc(S(=O)(=O)N3CCCC3)ccc2F)cc1 ?
DT40 TDP1 no CPT: 11.6µM*; HT1080 IDH1KD tx: -28.5%; IL-1B inflam inh: -20.7; HT1080NT lethal: -11.1%; TDP1 cell CPT: 14.6µM*

How did Cc1ccc(-c2nnc(Nc3ccc(Br)cc3)c3ccccc23)cc1S(=O)(=O)N1CCCCC1 do in these assays?
DT40 TDP1 no CPT: inconclusive; TDP1 cell CPT: -9.0%

How did O=C1CCCC2=C1C1(CCCCC1)N=C(Nc1nc3ccccc3s1)N2 do in these assays?
DT40 TDP1 no CPT: inconclusive; HT1080 IDH1KD tx: -2.7%; IL-1B inflam inh: 26.9; HT1080NT lethal: 16.1%; TDP1 cell CPT: 18.4µM*

Results for Cc1nn(Cc2c(F)c(F)c(F)c(F)c2F)c(C)c1NC(=O)c1ccc(COc2ccc(Cl)cc2Cl)o1 ?
DT40 TDP1 no CPT: 14.6µM*; HT1080 IDH1KD tx: inconclusive; ELG1 repair inh: -21.3%; IL-1B inflam inh: -63.2*; HT1080NT lethal: inconclusive; TDP1 cell CPT: 20.6µM*

What do the screens show for `O=C(COC(=O)COc1ccccc1)NCCC1=CCCCC1`?
DT40 TDP1 no CPT: -1.0%; HT1080 IDH1KD tx: -5.0%; ELG1 repair inh: 15.8%; IL-1B inflam inh: 1.7; HT1080NT lethal: -0.1%; TDP1 cell CPT: -2.1%

How did CCCN1CCC(=O)N([C@H](CSc2ccc(C)cc2)Cc2ccccc2)CC1 do in these assays?
DT40 TDP1 no CPT: inconclusive; HT1080 IDH1KD tx: -8.3%; ELG1 repair inh: -0.8%; IL-1B inflam inh: -17.4; HT1080NT lethal: -25.2%; TDP1 cell CPT: 29.1µM*

What do the screens show for `C/C(=N\NC(=O)c1c(Cl)c(C)nn1C)c1cccc(NC(=O)COc2ccccc2)c1`?
DT40 TDP1 no CPT: inconclusive; HT1080 IDH1KD tx: -2.7%; ELG1 repair inh: inconclusive; IL-1B inflam inh: 0.0; HT1080NT lethal: -10.5%; TDP1 cell CPT: -28.8%

How did CC1(C)CC2CC(C)(CN2S(=O)(=O)c2ccccc2[N+](=O)[O-])C1 (stereo not given) do in these assays?
DT40 TDP1 no CPT: 20.6µM*; HT1080 IDH1KD tx: -0.5%; ELG1 repair inh: inconclusive; IL-1B inflam inh: -4.5; HT1080NT lethal: -19.8%; TDP1 cell CPT: 20.6µM*

Results for Cc1cccc(NC(=O)CCCC(=O)OC(C)C(=O)c2ccccc2)c1 (stereo not given) ?
DT40 TDP1 no CPT: -19.6%; HT1080 IDH1KD tx: 11.6%; ELG1 repair inh: -0.4%; IL-1B inflam inh: -3.6; HT1080NT lethal: 17.4%; TDP1 cell CPT: -2.3%

What do the screens show for `CCOc1cc(/C=N/N=C(N)N)ccc1OCc1ccc(Cl)cc1`?
DT40 TDP1 no CPT: 16.4µM*; HT1080 IDH1KD tx: inconclusive; ELG1 repair inh: -11.3%; IL-1B inflam inh: -108.4*; HT1080NT lethal: inconclusive; TDP1 cell CPT: 14.6µM*

How did C=CC(=O)Nc1cccc(Oc2ccnc(Nc3ccc(N4CCN(C)CC4)cc3)n2)c1 do in these assays?
DT40 TDP1 no CPT: 16.4µM*; HT1080 IDH1KD tx: -18.9%; IL-1B inflam inh: -101.0*; HT1080NT lethal: -24.1%; TDP1 cell CPT: inconclusive

How did Nc1c(C(=O)c2ccccc2)sc(Nc2ccc(Cl)c(Cl)c2)c1C(=O)Nc1ccccc1 do in these assays?
DT40 TDP1 no CPT: 4.11µM*; TDP1 cell CPT: inconclusive

Results for CCOC(=O)C1CCCN(S(=O)(=O)CCNC(=O)c2ccc(F)cc2)C1 (stereo not given) ?
DT40 TDP1 no CPT: -28.5%; HT1080 IDH1KD tx: 21.8%; ELG1 repair inh: -5.3%; IL-1B inflam inh: -12.2; HT1080NT lethal: 29.3%; TDP1 cell CPT: 23.0%

Screening data deposited in PubChem by National Center for Advancing Translational Sciences (NCATS).
